Assay results taken from the supplement of paper PMC8975748.
Counter-ions that a name gives are not always drawn. ± gives the standard deviation of the averaged measurements.

Tests used:
[1] = system: Saccharomyces cerevisiae BY4741 SeMeCo community; test: mean cell size (pixel area) (pixels); higher = larger cells; settings: 10 µM; 24 h; SM minimal medium
Outline: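 Mean cell pixel area per well was determined by automated confocal microscopy with Harmony analysis of paraformaldehyde-fixed cells. The cells, a Saccharomyces cerevisiae BY4741 community of four plasmids that each complement one auxotrophy and carry a fluorescent marker, were incubated for 24 h with drug at a final 10 µM in SM medium in 384-well plates. Numbers are averaged over 3 replicates. Same SeMeCo high-content imaging drug screen: Selleck FDA-approved drugs at 10 µM, 24 h in SM medium, 384-well plates, 3 replicates.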

[2] = system: Saccharomyces cerevisiae BY4741 SeMeCo community; test: z-score of subpopulation abundance vs DMSO median, subpopulation auxotrophic for M; higher = larger share of this subpopulation than in DMSO controls; settings: 10 µM; 24 h; SM minimal medium; subpopulation (auxotrophy): M
Outline: (§1)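 Cells of a Saccharomyces cerevisiae BY4741 community, carrying four plasmids that each restored one auxotrophy and encoded a distinct fluorescent protein, were pre-grown overnight to OD600 1.0 and diluted to 0.3. A 70 µl volume was added to 384-well plates acoustically predosed with library drugs (10 µM final) and grown 24 h in minimal SM medium. After paraformaldehyde fixation, automated confocal microscopy was used, with single-auxotroph fluorescent strains for thresholds and autofluorescence correction. The abundance of each subpopulation was scored as a z-score against the vehicle-well median.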

[3] = system: Saccharomyces cerevisiae BY4741 SeMeCo community; test: z-score of subpopulation abundance vs DMSO median, subpopulation auxotrophic for L; higher = larger share of this subpopulation than in DMSO controls; settings: 10 µM; 24 h; SM minimal medium; subpopulation (auxotrophy): L
Outline: as §1

[4] = system: Saccharomyces cerevisiae BY4741 SeMeCo community; test: z-score of subpopulation abundance vs DMSO median, subpopulation auxotrophic for H; higher = larger share of this subpopulation than in DMSO controls; settings: 10 µM; 24 h; SM minimal medium; subpopulation (auxotrophy): H
Outline: as §1

[5] = system: Saccharomyces cerevisiae BY4741 SeMeCo community; test: z-score of subpopulation abundance vs DMSO median, subpopulation auxotrophic for LU; higher = larger share of this subpopulation than in DMSO controls; settings: 10 µM; 24 h; SM minimal medium; subpopulation (auxotrophy): LU
Outline: as §1

[6] = system: Saccharomyces cerevisiae BY4741 SeMeCo community; test: z-score of subpopulation abundance vs DMSO median, subpopulation auxotrophic for LM; higher = larger share of this subpopulation than in DMSO controls; settings: 10 µM; 24 h; SM minimal medium; subpopulation (auxotrophy): LM
Outline: as §1

[7] = system: Saccharomyces cerevisiae BY4741 SeMeCo community; test: z-score of subpopulation abundance vs DMSO median, subpopulation auxotrophic for HU; higher = larger share of this subpopulation than in DMSO controls; settings: 10 µM; 24 h; SM minimal medium; subpopulation (auxotrophy): HU
Outline: as §1

[8] = system: Saccharomyces cerevisiae BY4741 SeMeCo community; test: z-score of subpopulation abundance vs DMSO median, subpopulation auxotrophic for UM; higher = larger share of this subpopulation than in DMSO controls; settings: 10 µM; 24 h; SM minimal medium; subpopulation (auxotrophy): UM
Outline: as §1

[9] = system: Saccharomyces cerevisiae BY4741 SeMeCo community; test: z-score of subpopulation abundance vs DMSO median, subpopulation auxotrophic for HL; higher = larger share of this subpopulation than in DMSO controls; settings: 10 µM; 24 h; SM minimal medium; subpopulation (auxotrophy): HL
Outline: as §1

[10] = system: Saccharomyces cerevisiae BY4741 SeMeCo community; test: z-score of subpopulation abundance vs DMSO median, subpopulation auxotrophic for HLU; higher = larger share of this subpopulation than in DMSO controls; settings: 10 µM; 24 h; SM minimal medium; subpopulation (auxotrophy): HLU
Outline: as §1

[11] = system: Saccharomyces cerevisiae BY4741 SeMeCo community; test: z-score of subpopulation abundance vs DMSO median, subpopulation auxotrophic for HLM; higher = larger share of this subpopulation than in DMSO controls; settings: 10 µM; 24 h; SM minimal medium; subpopulation (auxotrophy): HLM
Outline: as §1

[12] = system: Saccharomyces cerevisiae BY4741 SeMeCo community; test: z-score of subpopulation abundance vs DMSO median, subpopulation auxotrophic for HUM; higher = larger share of this subpopulation than in DMSO controls; settings: 10 µM; 24 h; SM minimal medium; subpopulation (auxotrophy): HUM
Outline: as §1

[13] = system: Saccharomyces cerevisiae BY4741 SeMeCo community; test: z-score of subpopulation abundance vs DMSO median, subpopulation auxotrophic for LUM; higher = larger share of this subpopulation than in DMSO controls; settings: 10 µM; 24 h; SM minimal medium; subpopulation (auxotrophy): LUM
Outline: as §1

[14] = system: Saccharomyces cerevisiae BY4741 SeMeCo community; test: z-score of subpopulation abundance vs DMSO median, subpopulation auxotrophic for HLUM; higher = larger share of this subpopulation than in DMSO controls; settings: 10 µM; 24 h; SM minimal medium; subpopulation (auxotrophy): HLUM
Outline: as §1

[15] = system: Saccharomyces cerevisiae BY4741 SeMeCo community; test: z-score of prototroph abundance vs DMSO median; higher = larger share of this subpopulation than in DMSO controls; settings: 10 µM; 24 h; SM minimal medium; subpopulation (auxotrophy): Prototroph
Outline: as §1

[16] = system: Saccharomyces cerevisiae BY4741 SeMeCo community; test: z-score of subpopulation abundance vs DMSO median, subpopulation auxotrophic for U; higher = larger share of this subpopulation than in DMSO controls; settings: 10 µM; 24 h; SM minimal medium; subpopulation (auxotrophy): U
Outline: as §1

[17] = system: Saccharomyces cerevisiae BY4741 SeMeCo community; test: z-score of subpopulation abundance vs DMSO median, subpopulation auxotrophic for HM; higher = larger share of this subpopulation than in DMSO controls; settings: 10 µM; 24 h; SM minimal medium; subpopulation (auxotrophy): HM
Outline: as §1

Compound	mean cell size [1]	z-score of subpopulation abundance [2]	z-score of subpopulation abundance [3]	z-score of subpopulation abundance [4]	z-score of subpopulation abundance [5]	z-score of subpopulation abundance [6]	z-score of subpopulation abundance [7]	z-score of subpopulation abundance [8]	z-score of subpopulation abundance [9]	z-score of subpopulation abundance [10]	z-score of subpopulation abundance [11]	z-score of subpopulation abundance [12]	z-score of subpopulation abundance [13]	z-score of subpopulation abundance [14]	z-score of prototroph abundance [15]	z-score of subpopulation abundance [16]	z-score of subpopulation abundance [17]
O=C(O)c1cc(O)c2c(c1)[C@H]([C@H]1c3cc(C(=O)O)cc(O)c3C(=O)c3c(O[C@@H]4O[C@H](CO)[C@@H](O)[C@H](O)[C@H]4O)cccc31)c1cccc(O[C@@H]3O[C@H](CO)[C@@H](O)[C@H](O)[C@H]3O)c1C2=O [Sennoside A]	12.57 ± 0.12	-1.76	-0.65	0	0.29	-0.8	0.33	-0.14	0.29	-0.71	-1.24	-0.7	-0.81	-1.25			
C[C@H](NCc1ccc(OCc2cccc(F)c2)cc1)C(N)=O [Safinamide Mesylate]	12.4 ± 0.16	0.58	0.79	0.45	0.54	0.94	0.27	0.17	0.64	0.4	0.54	0.75	0.24		-0.78	-0.34	
O=C(O)CCC(=O)Nc1ccc(S(=O)(=O)Nc2nccs2)cc1 [Succinylsulfathiazole]	12.52 ± 0.1	-0.13	-0.22	-1.14	-0.4	-0.35		0.02	-0.84	-0.43	-1.01	-0.33	-0.95	-0.62	0.73	0.33	
C/C=C1\[C@H]2C=C(C)C[C@]1(N)c1ccc(=O)[nH]c1C2 [(-)-Huperzine A (HupA)]	12.04 ± 0.12	1.03	-0.33	-1.16	-0.37	-0.7	-0.26	0.89	-1.26	-0.57	-0.61	0.11	-0.73	-0.57	0.12		
N[C@@H]1CN(c2c(F)cc3c(=O)c(C(=O)O)cn([C@@H]4C[C@@H]4F)c3c2Cl)CC12CC2 [Sitafloxacin Hydrate]	12.2 ± 0.062	0.3	0.29	0.2	0.44	0.69				0.03	-0.5	0.81		-0.03	-1.39	1.07	
CC1(C)S[C@@H]2[C@H](NC(=O)[C@H](N)c3ccccc3)C(=O)N2[C@H]1C(=O)OCOC(=O)[C@@H]1N2C(=O)C[C@H]2S(=O)(=O)C1(C)C [Sultamicillin]	12.26 ± 0.082	0.2	1.05	1.56	0.83	0.38	2.39		2.28	1.83	1.63	1.4	1.13	0.86	-1.74		
CC(C)[N+]1(C)[C@@H]2CC[C@H]1C[C@@H](OC(=O)C(CO)c1ccccc1)C2 (stereo partly specified) [Ipratropium Bromide]	12.4 ± 0.27	-0.02	0.58	-0.17	0.15		-0.22	-0.31	-0.04	-0.02	-0.71	-0.65	-0.28	0.07	0.41	-0.33	-0.34
CC(C)[C@H](N)C(=O)OCCOCn1cnc2c(=O)nc(N)[nH]c21 [Valaciclovir HCl]	12.3 ± 0.16	-0.55	-0.06	-0.62	-0.13	-0.74	0.53	0.08	-0.27	-0.75	-0.27	0.37		-0.14	0.5	0.12	
C[N+]1(C)[C@@H]2CC[C@H]1C[C@@H](OC(=O)C(O)c1ccccc1)C2 (stereo partly specified) [Homatropine Methylbromide]	12.4 ± 0.32	-0.38	-0.63	-1.04	0.06	-1	0.05	0.8	-0.55	0	-0.66	0.4	-0.14	-0.38		0.46	
Cc1ccc(-c2ncc(Cl)cc2-c2ccc(S(C)(=O)=O)cc2)cn1 [Etoricoxib]	12.4 ± 0.17	0.51	0.57	-0.35	-0.52		-0.51	0.52		0.34	-0.16	-0.71	-0.03	-0.24	-0.04	-0.32	-0.1
Cc1cnc(NC(=O)C2=C(O)c3ccccc3S(=O)(=O)N2C)s1 [Meloxicam]	12.77 ± 0.087	-0.52	-0.61	-0.59	-0.98	-0.94	-0.61	-0.26	-0.41	-1.26	-1.09	-0.88	-1.43		1.47	-0.19	
CC[C@H](c1ccc(O)cc1)[C@@H](CC)c1ccc(O)cc1 [Hexestrol]	12.7 ± 0.21	0.45	-0.78	-0.31	-1.49		-0.58		-0.81	-0.58	-0.94	-0.88	-1.39	-1.21	1.27	-0.6	-0.94
Oc1cccc(O)c1 [Resorcinol]	12.4 ± 0.22	-0.66	-0.23	-0.05	-1.33		-0.64	-0.77		0	-0.64	-0.96	-0.89	-0.65	0.94	0.1	-0.29
CCCC1CC(C(=O)NC(C(C)Cl)C2OC(SC)C(O)C(O)C2O)N(C)C1 (stereo unspecified) [Clindamycin alcoholate]	12.1 ± 0.19	0.25	1.51	0.65	-0.02	1.04		-0.51	1.2	-0.02	0.08	0.14	0.51	-0.12	-0.45	-0.8	
